Data taken from PubChem BioAssay AID463173 (ICCB-Longwood Screening Facility, Harvard Medical School, 2010).
In all, about 52,000 compounds went through this assay and about 1,700 (3.3%) were called active. Many of the other results were omitted from the sample, so actives are more common in it than they were. Values without a mark were called inactive. Cut-off read from the data, not from the text of the source: active = survival mostly below about 52% (no sharp cut-off); inactive = mostly above about 56%.

The compounds below were run on Wild type (assay: growth inhibition of S. aureus wild type versus tarO mutant, primary screen, teichoic acid synthesis inhibitors, RN4220, OD600 (AID 463173)). Conditions: S. aureus RN4220 wild type/DeltatarO growth, OD600, 18 h, hits give low values, screened at 18.75 µg/mL (by protocol).

Structure (SMILES)	survival
O=C(Oc1ccccc1Cl)c1cc(-c2ccc3c(c2)OCCO3)on1	-7% (active)
CCCCN(CCCC)CCNC(=O)CN1C(=O)CSc2ccc(S(=O)(=O)N3CCCCC3)cc21	110%
Cc1ccc2ccc3cc(C(=O)N4CCN(c5ccccc5F)CC4)nc3c2[nH]1	78%
Cc1ccc(C(C)C)c(OCC(=O)Nc2ccc(-c3nc4ncccc4o3)cc2C)c1	69%
Cc1nn(CC(=O)NCc2ccc(N(C)C)cc2)c(=O)c2c(C)n(-c3ccc(Cl)cc3)nc12	95%
CN(C(=O)CCc1nc(-c2ccccc2F)no1)c1ccc(Cl)cc1	68%
COc1ccccc1CCNC(=O)C1CCN(c2nc3ccccc3nc2C(F)(F)F)CC1	121%
CCOC(=O)c1cccc2c1N[C@@H](c1ccc(F)cc1)[C@H]1CC=C[C@@H]21	12% (active)
CCOc1ccccc1N(CC)C(=O)Nc1cn(C)c(=O)c2ccccc12	78%
CCCCS(=O)(=O)c1oc(-c2ccc(F)cc2)nc1S(=O)(=O)c1ccccc1	7% (active)
Cc1ccccc1C(=O)Oc1c(Sc2ccccc2)c(C)nn1C(C)(C)C	50%
COc1cccc(NC(=O)CSc2cc(C)c3ccccc3n2)c1	73%
Cc1ccc(C)c(NC(=O)NCc2ccc3c(c2)CCN3C(=O)c2ccccc2)c1	66%
CCOC(=O)c1c(-c2ccccc2)csc1NC(=O)c1nc(S(=O)(=O)CC)ncc1Cl	2% (active)
Cc1ccc(Cn2cnc3nc4c(cc3c2=O)CC(C)CC4)cc1 (stereo not drawn)	-3% (active)
CCc1ccc2nc(N(CCN(CC)CC)C(=O)c3ccco3)sc2c1	53%
Oc1c(C(c2ccccc2)N2CCCC2)sc2nc(-c3ccco3)nn12 (stereo not drawn)	-3% (active)
CCOC(=O)N1CCC(NC(=O)c2cnn(-c3ccc(F)cc3F)c2C2CCN(C(=O)OC(C)(C)C)CC2)CC1	82%
O=C1C2c3ccccc3CCN2C(=O)CN1CCc1ccccc1 (stereo not drawn)	121%
O=C(Cn1nc(-c2ccccc2)c2c(c1=O)CCCC2)Nc1ccc(F)c(Cl)c1	44%
Cc1ccc(Cn2c(C(=O)O)c(CNC3CCCCCC3)c3ccc(C)cc32)cc1	74%
CCCn1c(CNC(=O)c2ccc(F)cc2)nc2ccccc21	69%
O=C(c1ccc2c(c1)N(Cc1cccc(Cl)c1)C(=O)c1ccccc1S2)N1CCOCC1	99%
c1ccc(CNc2nc3ccccc3c3nc(-c4ccccc4)nn23)cc1	67%

Structure (SMILES)	survival
Cc1cccc(NC(=O)c2ccc(F)c(S(=O)(=O)N3CCN(c4ccc(F)cc4)CC3)c2)c1	-3% (active)
Cc1ccc(C(=O)CC2(O)C(=O)N(Cc3ccccc3)c3ccccc32)c(C)c1 (stereo not drawn)	20%
O=C(Nc1ccc(N2C(=O)C=CC2=O)cc1Cl)c1ccco1	105%
COc1cc2ccccc2cc1C(=O)Nc1ccc2oc(-c3ccccc3)nc2c1	4% (active)
Cc1ccc(-c2noc(CCC(=O)N(C)c3ccccc3F)n2)cc1	4% (active)
CC1(C)O[C@H]2[C@@H](O1)[C@@H](C(=O)Nc1ccc(F)c(F)c1)O[C@@H]1OC(C)(C)O[C@@H]12	106%
CCOc1ccccc1NC(=O)NC(CC)c1c(-n2cccc2)sc2c1CCN(C)C2 (stereo not drawn)	69%
Cc1ccc(N(Cc2cccs2)C(=O)c2ccccc2[N+](=O)[O-])cc1	82%
COc1ccc(-c2cn3c(n2)sc2cc(C(=O)NC4CCCc5ccccc54)ccc23)cc1 (stereo not drawn)	78%
CCc1ccc(O)c(C(=O)c2cnc3cc(-c4ccc(C)cc4)nn3c2)c1	66%
CCc1c(CN2CCN(c3ccc(F)cc3)CC2)csc1C	75%
CCOc1ccc(NC(=O)CCSc2nc(-c3ccc4c(c3)OCO4)cc(C(F)(F)F)n2)cc1	72%
COc1cccc(CC(=O)NCc2ccc3c(c2)CCN3C(C)=O)c1	71%
Cc1cc(C)c(S(=O)(=O)NCC(c2ccco2)N2CCN(c3ccccc3)CC2)c(C)c1 (stereo not drawn)	85%
Cc1ccc(CNC(=O)CN2CCN(Cc3ccc(F)cc3Cl)C2=O)cc1	81%
COc1ccc(-n2c(-c3ccc(F)cc3)cn3c4c(=O)n(C)c(=O)n(C)c4nc23)cc1	63%
Cc1cccc(-c2noc(-c3ccc(N4CCCC4)c([N+](=O)[O-])c3)n2)c1	81%
Cc1nc2cc(C(F)(F)F)ccc2n1C1CCN(C(=O)C2CC2)CC1	95%
O=C(CSc1ccccc1)N1CCc2c([nH]c3ccccc23)C1c1ccc(Cl)cc1 (stereo not drawn)	64%
CCOc1cc(C2CC(=O)Nc3c2c(C)nn3-c2nc(C)cc(C)n2)ccc1O (stereo not drawn)	83%
COc1ccc(Cl)cc1NC(=O)c1cc2nc(-c3ccc4c(c3)OCO4)cc(C(F)(F)F)n2n1	65%
CCC(C)NC(=O)c1cccc(NC(=O)c2nsc3ccccc23)c1 (stereo not drawn)	76%
COc1ccc2[nH]c(=O)c(CN(C(=O)c3cccc(Cl)c3)c3ccccc3OC)cc2c1	81%
Cc1ccc(Cl)cc1N1CCN(CCCNC(=O)Cn2ncc3c([nH]c4ccccc43)c2=O)CC1	99%

Structure (SMILES)	survival
N#Cc1ccccc1NC(=O)C(=O)NCC(c1cccnc1)N1CCN(c2ccccc2)CC1 (stereo not drawn)	99%
Cc1ccc(-n2c(SCC(=O)Nc3cccc(Cl)c3)nc3n[nH]c(C)c3c2=N)cc1	85%
COc1ccc2[nH]cc(CCN=C(NC(=O)c3ccccc3C)Nc3nc(C)cc(C)n3)c2c1	41%
Cc1cccc(-c2noc(CN(C(C)C)S(=O)(=O)c3ccc(Br)cc3)n2)c1	72%
O=C(Nc1ccc(OC(F)(F)F)cc1)c1noc2c1CCCC2	86%
Cc1c(NC=O)c(=O)n(-c2ccccc2)n1C	107%
CC(C)(C)C(=O)N1CCCC(c2nc3c(nnn3Cc3ccc(C(C)(C)C)cc3)c(=O)[nH]2)C1 (stereo not drawn)	50% (active)
Cc1nn(C(=O)c2ccc(Br)cc2)c(C)c1S(=O)(=O)N1CCOCC1	71%
CCCNC(=O)c1c(NC(=O)c2ccccc2)sc2c1CCC(C(C)(C)C)C2 (stereo not drawn)	2% (active)
O=C(Cn1c(SCc2ccc(F)cc2)nc2cccnc21)Nc1ccccc1F	75%
COc1ccc(CNC(=O)C(Cc2ccccc2)NS(=O)(=O)c2ccc3c(c2)CCN3C(C)=O)cc1 (stereo not drawn)	127%
Cc1ccccc1Nc1c(-c2ccco2)nc2c(C)cccn12	1% (active)
CCN1CCN(CCCNC(=O)c2cc3c(s2)-c2c(C)cccc2OC3)CC1	87%
O=S(=O)(NCCc1csc2nc(-c3ccc(Cl)cc3)nn12)c1cccs1	72%
Cc1ccc(NC(=O)NCC2CCN(Cc3cccc(Cl)c3)CC2)cc1Cl	-6% (active)
CCC(Sc1nc(N)cc(=O)[nH]1)C(=O)NC(C)c1ccccc1 (stereo not drawn)	103%
COC(=O)c1cc2sc(C)cc2n1Cc1ccc(Br)cc1F	76%
CC(C)N1CCc2nc(SCC(=O)Nc3cccc(F)c3)[nH]c(=O)c2C1	83%
CCOc1ccc(NC(=O)CN2CCSc3ccc(S(=O)(=O)N4CCCC4)cc32)cc1	67%
CCOc1ccc(NC(=O)N(Cc2c[nH]c3ccccc23)C2CCCCCC2)cc1	83%
COc1ccc(NC(=O)c2ccc(NC(=O)CCS(=O)(=O)c3cccs3)cc2)cc1Cl	81%
N#Cc1ccc(OC(=O)c2cc(-c3ccc4c(c3)OCCO4)on2)cc1	117%
CC1=Nc2cc(C(=O)N3CCC(C)CC3)ccc2Sc2ccc(Cl)cc21	81%
O=C(CC1N=C2c3ccccc3N=C(SCC(=O)Nc3ccc(F)cc3)N2C1=O)NCc1ccc2c(c1)OCO2 (stereo not drawn)	80%

Structure (SMILES)	survival
Cc1ccc(OCC(=O)Nc2nnc(SCc3cc(=O)n4cccc(C)c4n3)s2)cc1	64%
Cc1cccc(-c2nc(Cn3c(=O)cc(-c4ccccc4)c4c(C)nn(C)c43)c(C)o2)c1	-6% (active)
Cc1ccc(-c2nnc3c4ccccc4c(-c4ccccc4)nn23)cc1	123%
COCCCn1c(SCC(=O)NCc2ccccc2)nc2c(sc3ccccc32)c1=O	72%
COc1ccc(CNCCC(c2ccccc2)c2ccc3c(c2)OCO3)cc1 (stereo not drawn)	3% (active)
Cc1ccc(C(C)C)c(OCCCn2c(=O)oc3ccccc32)c1	-2% (active)
CCN1CCN(c2ncc3c(n2)CCN(Cc2ccc(Br)s2)C3)CC1	60%
Cc1ccccc1NC(=O)c1c(NC(=O)c2ccncc2)sc2c1CCC(C(C)(C)C)C2 (stereo not drawn)	91%
CCc1nn2c(=O)cc(COC(=O)c3ccc(NC(=O)C4CCCCC4)cc3)nc2s1	68%
COc1ccc(-c2nc3sc(CCNC(=O)C(=O)Nc4ccc(C)c(C)c4)c(C)n3n2)cc1	117%
Cc1ccc2nc(Nc3cccc(Cl)c3C)c(-n3nc(C)cc3C)nc2c1	131%
Cc1nc2ccn(Cc3cccs3)c(=O)c2cc1C(=O)NCc1ccc(Cl)cc1	22%
Cc1cc(C)n2c(SCC(=O)N(C)C3CCCCC3)nnc2n1	101%
CCCn1c2ccccc2c2cnn(CC(=O)NCCc3ccc(OCC)cc3)c(=O)c21	-6% (active)
CCOC(=O)CSc1nc2ccc(NC(=O)c3cccc(F)c3)cc2s1	87%
CCCCCCn1c(/C=C/c2ccccc2)nc2ccccc21	0% (active)
CNS(=O)(=O)c1cn(CC(=O)N2CCN(c3ccc(OC)cc3)CC2)cc1S(=O)(=O)NC	69%
CC(=O)Nc1ccc(C(=O)N2CC(C)OC(C)C2)cc1 (stereo not drawn)	133%
CCOc1cc(CNC(=O)C(NS(=O)(=O)c2cccs2)C(C)C)cc(OCC)c1OCC (stereo not drawn)	65%
Cc1ccc(NC(=O)C(CC(C)C)N2Cc3ccccc3C2=O)cc1F (stereo not drawn)	-6% (active)
CCOC(=O)CCNC(=O)N1CCN(S(=O)(=O)c2ccc3c(ccn3C)c2)CC1	113%
